# Measurements: PubChem BioAssay AID720597 (Broad Institute, 2013)
# Results with a measured potency or affinity are listed apart. Active and inactive are the calls of the source.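 The calls were made as follows: active = fitted half-maximal dose no more than twice the top valid tested dose, for compounds that lower signal; inconclusive = fit invalid, or curve flat with activity between -70 and -30; inactive = potency past limit, curve flat within ±30, or signal increasing.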
# Target: NAD-dependent protein deacylase sirtuin-5, mitochondrial (Homo sapiens) (UniProt Q9NXA8)
# Sequence (Q9NXA8 whole entry, looked up): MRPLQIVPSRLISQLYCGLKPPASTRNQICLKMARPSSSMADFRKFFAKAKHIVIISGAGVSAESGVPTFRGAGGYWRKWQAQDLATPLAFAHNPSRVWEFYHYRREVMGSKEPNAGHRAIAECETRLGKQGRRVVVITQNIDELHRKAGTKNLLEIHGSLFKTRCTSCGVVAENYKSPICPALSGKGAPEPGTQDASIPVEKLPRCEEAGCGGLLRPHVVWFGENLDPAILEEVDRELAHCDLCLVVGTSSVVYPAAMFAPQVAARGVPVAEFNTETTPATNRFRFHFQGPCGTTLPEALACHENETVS
# Experiment: blockers of sirtuin-5 peptide desuccinylation – biochemical, fluorescence imaging, cherry-pick, set 6, dose response (AID 720597);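 also: lower AMC signal can also come from blocking the trypsin step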
# Settings: Purified SirT5, succinyl-peptide-AMC/trypsin fluorescence; series mostly up to 15 µM
row,SMILES,outcome
1,C[C@H]1CN([C@@H](C)CO)C(=O)c2c(c3ccccc3n2C)-c2ccccc2CO[C@H]1CN(C)S(=O)(=O)c1ccc(F)cc1,inactive
2,C[C@@H]1CN([C@@H](C)CO)S(=O)(=O)c2ccc(C#C[C@@H](C)O)cc2O[C@@H]1CN(C)Cc1ccc(-c2ccccc2)cc1,inactive
3,C[C@@H]1CN([C@H](C)CO)C(=O)c2c(c3ccccc3n2C)-c2ccccc2CO[C@H]1CN(C)Cc1cccc2c1OCCCO2,inactive
4,O=C(NC1CCCC1)[C@H]1[C@H](CO)[C@H]2Cn3c(ccc(-c4ccncc4)c3=O)[C@H]2N1CCc1ccccc1,inactive
5,CO[C@H]1CN(C)C(=O)c2cc(NC(C)=O)ccc2OC[C@H](C)N(S(=O)(=O)c2cn(C)cn2)C[C@H]1C,inactive
6,C[C@H](CO)N1C[C@H](C)[C@@H](CN(C)C(=O)c2ccc3c(c2)OCO3)Oc2cc(/C=C/c3ccccc3)ccc2S1(=O)=O,inactive
7,CC(C)(C)[S@@](=O)N1Cc2cc(C(=O)O)nc(-c3cccc(-c4cccc(F)c4)c3)c2[C@H]1CCO,inactive
8,COc1ccc(NC(=O)Nc2ccc3c(c2)C(=O)N([C@@H](C)CO)C[C@@H](C)[C@@H](CN(C)Cc2ccncc2)O3)cc1,inactive
9,C=CCOC(=O)[C@@H]1[C@H]2C(=O)O[C@H](c3ccccc3)[C@H](c3ccccc3)N2[C@H](c2ccc(OCCOC(=O)[C@@H]3C[C@@H]4C(=O)N[C@@H](Cc5ccccc5)C(=O)N4[C@@H]3c3ccc(O)cc3)cc2)[C@@]12C(=O)Nc1ccc(I)cc12,inactive
10,Cc1cccc(S(=O)(=O)N2CCCCN3[C@H](CO)[C@@H](c4ccc(-c5ccccc5)cc4)[C@H]3C2)c1,inactive
11,COc1ccccc1-c1ccc2c(c1)O[C@@H](CN(C)S(=O)(=O)c1ccccc1)[C@H](C)CN([C@H](C)CO)S2(=O)=O,inactive
12,C[C@H]1CN([C@@H](C)CO)C(=O)c2ccccc2-c2ccccc2CO[C@@H]1CN(C)Cc1ccc(C(F)(F)F)cc1,inactive
13,C/C=C/c1ccc2c(c1)O[C@H](CN(C)Cc1cccc(F)c1)[C@H](C)CN([C@H](C)CO)S2(=O)=O,inactive
14,C[C@H](CO)N1C[C@H](C)[C@H](CN(C)C(=O)Nc2ccc(F)cc2)Oc2ccc(NC(=O)Nc3ccc(F)cc3)cc2C1=O,inactive
15,C[C@@H]1CN([C@H](C)CO)C(=O)c2cc(NS(=O)(=O)c3cn(C)cn3)ccc2O[C@H]1CN(C)C(=O)Nc1ccccc1,inactive
16,COc1ccc(S(=O)(=O)N(C)C[C@H]2OCCCC[C@@H](C)Oc3ccc(NS(=O)(=O)c4ccc(C)cc4)cc3C(=O)N([C@@H](C)CO)C[C@H]2C)cc1,inactive
17,COCC(=O)NC[C@H]1N[C@H](CO)[C@@H]1c1ccc(C2=CCCCC2)cc1,inactive
18,C[C@@H]1CN([C@H](C)CO)C(=O)c2cc(NS(=O)(=O)c3ccc(F)cc3)ccc2O[C@@H](C)CCCCO[C@@H]1CN(C)CC1CCCCC1,inactive
19,C[C@@H]1CN([C@@H](C)CO)C(=O)c2cccc(NC(=O)c3ccc(-c4nccs4)cc3)c2O[C@@H]1CN(C)Cc1ccc(C(F)(F)F)cc1,inactive
20,COc1ccccc1C#Cc1cnc2c(c1)C(=O)N([C@@H](C)CO)C[C@H](C)[C@@H](CN(C)C)O2,inactive
21,COc1ccc(CN(C)C[C@H]2Oc3c(NC(=O)Nc4ccc(F)cc4)cccc3C(=O)N([C@@H](C)CO)C[C@@H]2C)cc1,inactive
22,CNC[C@@H]1Oc2ccc(NC(=O)Nc3ccc(F)cc3)cc2CC(=O)N([C@H](C)CO)C[C@@H]1C,inactive
23,C[C@@H]1CN([C@H](C)CO)C(=O)c2c(c3ccccc3n2C)-c2ccccc2CO[C@H]1CN(C)S(=O)(=O)c1ccc(C(F)(F)F)cc1,inactive
24,COc1ccc(S(=O)(=O)Nc2ccc3c(c2)CC(=O)N([C@@H](C)CO)C[C@@H](C)[C@H](CN(C)Cc2ccc(C(F)(F)F)cc2)O3)cc1,inactive
25,CO[C@H]1CN(C)C(=O)c2cc(NC(=O)CC(F)(F)F)ccc2OC[C@@H](C)N(C(=O)C2CCCCC2)C[C@@H]1C,inactive
26,CCCNC(=O)N(C)C[C@@H]1Oc2ncc(Br)cc2C(=O)N([C@H](C)CO)C[C@@H]1C,inactive
27,CC(C)C#Cc1cnc2c(c1)C(=O)N([C@@H](C)CO)C[C@H](C)[C@@H](CN(C)C(=O)CN1CCOCC1)O2,inactive
28,C[C@@H]1CCCCO[C@@H](CN(C)C(=O)Nc2ccc(C(F)(F)F)cc2)[C@H](C)CN([C@H](C)CO)C(=O)c2cc(NS(=O)(=O)c3ccc(Cl)cc3)ccc2O1,inactive
